Results published in PubChem BioAssay AID924 (National Center for Advancing Translational Sciences (NCATS), 2007).
Hit rate of the full screen: of about 130,000 compounds, about 1,200 (0.92%) were called active. About 3% were inconclusive and are not listed. Only a selection was taken, and actives are over-represented in it overall. Values without a mark were called inactive. Calls come from the whole dose curve; as a rule, active = well fitted cell-killing curve with a large enough effect; inconclusive = small, poorly fitted or top-dose-only effect; inactive = no such curve, though single readings can be large or run the other way.

Assay: qHTS Screen for Compounds that Selectively Target Cancer Cells with p53 Mutations: Cytotoxicity of p53ts Cells at the Permissive Temperature; note: nearly all actives have a fitted effect of over 55% in size;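 for activity change, negative = cytotoxicity: 0% = DMSO and -100% = full killing by reference compound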
Settings: H1299-p53A138V at 32C, ATP luminescence viability, 24 h; series mostly up to 46.1 µM; activity change, negative = cytotoxicity: at the top concentration
Source text: NIH Chemical Genomics Center [NCGC] NIH Molecular Libraries Screening Centers Network [MLSCN] MLSCN Grant: 1 X01 MH079844-01 Assay Submitter (PI): Dr. SUN, YI, University of Michigan NCGC Assay Overview: Synthetic Lethal Screen for Compounds to Kill Cancer Cells with p53 Mutation. Tumor suppressor gene p53 serves as a major cellular barrier against tumorigenesis. […] The goal of this screening is to identify small molecule probes that selectively kill cancer cells with mutations in p53. This screening was carried out using two lines of H1299 lung cancer cells. The H1299-p53 A138V line express a temperature sensitive p53 mutant (p53ts) in which the mutant p53 protein (A138V) is in the mutant confirmation when grown at 39C (the nonpermissive temperature) and in the wild type conformation when grown at 32C (the permissive temperature). A H1299-neo line (p53 null) grown at both 39C and 32C were used as counter-screens to filter out false positive associated with temperature shifting. The small molecular compounds that selectively target mutant p53-containing cancer cells were selected as candidate probes for further study. A cytotoxicity assay based on the measurement of ATP contents in cells was used in this screen. Concentration-responses of all the compounds in the library collection were determined in qHTS using the cell lines and temperature conditions as above.
NCGC Assay Protocol Summary: Both the H1299-p53A138V and H1299-neo cell lines were provided by Dr.Yi Sun, a PI at the University Michigan. The cells were maintained and cultured at 37C. The resuspended frozen cells were used to plate the cells in the 1536-well assay plates at a density of 600 cells per well in 5 ul medium. The assay plates with the cells were incubated at 37C for 16 to 30 hours before the experiments. The library compounds in DMSO solution were added to the cells in assay plates and incubated 24 hours at 39C (for mutant p53 conformation) or 32C (for normal p53 conformation as control). An ATP_lite assay kit (PerkinElmer) was used to determine the cell viability. Tomaxifen (100uM) was used as the positive control for cell killing. Data were normalized to the controls for basal activity (DMSO only) and 100% killing (100uM tamoxifen). AC50 values were determined from concentration-response data modeled with the standard Hill equation. P53 assay protocol: 1. Reagent; 5 uL H1299-p53A138V or H1299-neo cell cells/well 2. Time; overnight; 37C incubation 3. Compounds; 23 nL; 5.9 nM to 46 uM 4. Controls; 23 nL; Tamoxifen 100 uM 5. Time; 24 hr; 37C incubation 6. Reagent; 3 uL; ATP_Lite reagent 7. Time; 20 min; Room Temperature 8. Detection; Luminescence; Viewlux plate reader Keywords: p53, synthetic lethal, cancer, cell viability, cytotoxicity, H1299 cell line, luminescence, MLSMR, MLSCN, NIH Roadmap, qHTS, NCGC
Potency is the fitted concentration of half-maximal effect.

SMILES | activity change, negative = cytotoxicity [%] | Potency
CCc1ccc(CNC(=O)C2CCN(c3nn4cc(-c5ccc(F)cc5)nc4s3)CC2)cc1 | -3.23 | –
Cc1ccc2nc(N3CCN(c4cccc(Cl)c4)CC3)c3nnnn3c2c1 | -2.07 | –
Cc1ccc(Cl)cc1NC(=O)CCS(=O)(=O)c1ccc(Br)s1 | 6.48 | –
CCNC(=O)c1cc2n(n1)CCCN(Cc1ccc(C)cc1)C2=O | 4.64 | –
CCCCOc1ccc(NC(=O)c2cc3c(n(-c4ccc(Cl)cc4)c2=O)CCCC3=O)cc1 | -1.65 | –
CCOc1ccc(NC(=O)CSc2c3c(nc4ccccc24)CCCC3)cc1 | – | 22.4 µM (active)
COc1ccc(-n2c(=O)c3c(c4cc(OC)ccc4n3C)n(Cc3cccc(C)c3)c2=O)cc1 | -4.55 | –
COc1c(Cl)cc(C(=O)N(Cc2ccccc2F)C2CCS(=O)(=O)C2)cc1Cl (stereo unspecified) | 0.249 | –
c1ccc2[nH]c(NCCN3CCOCC3)nc2c1 | -0.862 | –
O=C(c1ccc(Cl)cc1)n1nc(-c2cccnc2)nc1NCc1ccc(F)cc1 | 12.6 | –
CCN(CC)c1ccc(NC(=O)CN2CCN(CC(=O)Nc3ccc(Cl)cc3)CC2)cc1 | -4.64 | –
NS(=O)(=O)c1ccc(CCNC(=O)CCCCCn2c(=O)[nH]c3ccccc3c2=O)cc1 | 5.53 | –
Cn1c(-c2ccco2)nc2cc3ccccc3cc21 | – | 1.26 µM (active)
c1c2c(cc3sc(N4CCCCC4)nc13)OCCO2 | – | 1.26 µM (active)
COc1ccc(Cn2ccnc2SCC(=O)NCc2ccco2)cc1 | -3.47 | –
CCOC(=O)N1CCc2c(sc(NCc3cccc(F)c3)c2C(=O)Nc2ccccc2OCC)C1 | 19.6 | –
COc1ccc(-c2ccc(=O)n(CC(=O)Nc3ccc(Br)cc3F)n2)cc1 | -22.2 | –
Cc1ccc(S(=O)(=O)c2nc(-c3ccco3)oc2SCC(=O)Nc2ccc(F)cc2)cc1 | -9.87 | –
COc1ccc(-n2ncc3c(N4CCCc5ccccc54)ncnc32)cc1 | – | 10 µM (active)
O=C(Nc1cc(C(F)(F)F)ccc1Cl)c1ccc2c(c1)CCN2S(=O)(=O)c1ccccc1 | 4.42 | –
O=C1CCCc2cc(S(=O)(=O)N3CCCC(C(=O)NCc4ccccc4)C3)ccc2N1 (stereo unspecified) | -8.7 | –
CCOCCCNC(=O)c1ccc2nc(CCc3ccccc3)oc2c1 | -3.08 | –
Cc1nn2c3cc(N4CCOCC4)ccc3nc2c2ccccc12 | – | 2 µM (active)
COc1ccc(OC)c(-c2noc(N3CCN(c4cc(Cl)ccc4C)CC3)n2)c1 | -5.9 | –
CCCCc1nn2c(=O)cc(COC(=O)c3ccccc3NC(=O)C(C)(C)C)nc2s1 | -3.39 | –
COc1ccc(N2C(=O)CSC23C(=O)N(Cc2cccc(F)c2)c2ccccc23)cc1Cl (stereo unspecified) | 9.15 | –

SMILES | activity change, negative = cytotoxicity [%] | Potency
COc1ccc(CNC(=O)c2ccc(NC(=O)N3CC4CCCN4c4ccccc43)cc2)cc1 (stereo unspecified) | -3.58 | –
O=C(CSc1oc(-c2ccc(F)cc2)nc1S(=O)(=O)c1ccc(Br)cc1)NC1CCCCC1 | -3.41 | –
CC(C)c1ccc(-c2nn[nH]n2)cc1 | – | 12.6 µM (active)
CCc1ccc(NC(=O)CN2CCSc3ccc(S(=O)(=O)N4CCCC4)cc32)cc1 | 10.3 | –
COC(=O)c1cc(NC(=O)CCc2c(C)nc3c4c(C)cc(C)nc4nn3c2C)cc(C(=O)OC)c1 | 8.69 | –
O=C(Nc1cccc(NC(=O)c2ccco2)c1)c1cnccn1 | -6.2 | –
Cc1ccnc(NC(=O)c2ccc(NC(=O)c3ccco3)cc2)c1 | -29.1 | –
CC(=O)c1ccc(NC(=O)c2nc(-c3ccc(C)cc3)n3c2CCCCC3)cc1 | 8.72 | –
Cc1ccc(NC(=O)c2nc(S(=O)(=O)Cc3cccc(C)c3)ncc2Cl)cc1 | – | 17.8 µM (active)
O=C(Nc1nc2c(s1)CCCC2)c1ccccc1F | – | 7.94 µM (active)
CCOc1ccccc1NC(=O)c1ccc2c(c1)CCN2S(=O)(=O)c1ccc(C)cc1 | 7.8 | –
CC1CCc2noc(NC(=O)c3ccc([N+](=O)[O-])cc3)c2C1 (stereo unspecified) | 2.83 | –
CCC(=O)N1c2ccccc2CC1C(=O)N1CCN(c2cccc(OC)c2)CC1 (stereo unspecified) | 1.92 | –
COc1ccc2c(c1)CCc1c(C(=O)Nc3cc(C)ccc3O)noc1-2 | -26.6 | –
CCN1CCN(Cc2c(O)ccc3oc(C)c(C(=O)Nc4ccc(C)cc4C)c23)CC1 | 9.54 | –
CCOc1ccc(CNCCSc2nnnn2C)cc1 | -5.3 | –
O=C(Nc1nnc(S(=O)(=O)N2CCCCCC2)s1)c1cccc(Br)c1 | 0.59 | –
Cc1cccc(NC(=O)N2CCN(C)c3ncccc32)c1C | -5.84 | –
O=C(O)c1ccc(NC(=O)c2cccs2)cc1 | -6.14 | –
CCc1ccccc1NC(=O)Cc1ccc(NC(=O)N2CCCCc3ccccc32)cc1 | -3.84 | –
CCOc1ccc(NC(=O)c2ncoc2-c2ccco2)cc1 | – | 12.6 µM (active)
CCOc1ccccc1NC(=O)CN1CCCN(Cc2cccc(Cl)c2)S1(=O)=O | 8.18 | –
CCOc1ccc(NC(=O)CN(Cc2ccccc2)S(=O)(=O)c2ccc(Cl)cc2)cc1 | -9.94 | –
CC(C)(C)c1csc(NC2=NS(=O)(=O)c3ccccc32)n1 | – | 12.6 µM (active)
CC(=O)Nc1cccc(NC(=O)CSc2cn(CC(=O)N3CCCC3)c3ccccc23)c1 | -2.57 | –
